Measured values published in PubChem BioAssay (NCATS).
Inconclusive results are not listed. Where a call stands in place of a potency, no number is given. A number with no mark means an inactive call. The source made the active and inactive calls. Calls follow the shape of the dose curve; as a rule, active = well fitted curve in the direction sought with a large enough effect; inconclusive = small, poorly fitted or top-dose-only effect, or another doubt; inactive = no such curve, though single readings can be large; an effect the other way counts as inactive or inconclusive.

Tests used:
[1] = biological target: Rap guanine nucleotide exchange factor 3 (Homo sapiens) (UniProt O95398); assay: Confirmatory qHTS for antagonist of cAMP-regulated guanine nucleotide exchange factor 3 (EPAC1) (AID 1645880); also: nearly all actives have a fitted effect of over 55% in size; also: potency is read from the fitted curve at half-maximal effect
Summary of the method: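 Nucleotide exchange uses 100 nM EPAC1, 250 nM RAP1B-BODIPY-GDP and 50 uM GDP, with compounds in a concentration-titration series. After 5 min at room temperature, fluorescence (480 nm ex/540 nm em) is read every 5 min for 30 min. Data are normalized to control ATA and DMSO.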

[2] = biological target: Rap guanine nucleotide exchange factor 3 (Homo sapiens) (UniProt O95398); assay: Confirmatory qHTS for agonist of cAMP-regulated guanine nucleotide exchange factor 3 (EPAC1) (AID 1645881); also: nearly all actives have a fitted effect of over 75% in size; also: potency is read from the fitted curve at half-maximal effect;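 as to activation: EPAC1 catalysed release of BODIPY-GDP from Rap1B seen as fluorescence loss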
[3] = biological target: Rap guanine nucleotide exchange factor 4 (Homo sapiens) (UniProt Q8WZA2); assay: Confirmatory qHTS for agonist of cAMP-regulated guanine nucleotide exchange factor 4 (EPAC2) (AID 1645884);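 also: nucleotide exchange releases bodipy-GDP from Rap1 and this lowers its fluorescence; nearly all actives have a fitted effect of over 65% in size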; also: potency is read from the fitted curve at half-maximal effect
[4] = biological target: Rap guanine nucleotide exchange factor 4 (Homo sapiens) (UniProt Q8WZA2); assay: Confirmatory qHTS for antagonist of cAMP-regulated guanine nucleotide exchange factor 4 (EPAC2) (AID 1645885); also: nearly all actives have a fitted effect of over 25% in size; also: potency is read from the fitted curve at half-maximal effect
[5] = biological target: Rap guanine nucleotide exchange factor 3 (Homo sapiens) (UniProt O95398); assay: Counterscreen qHTS for antagonist of cAMP-regulated guanine nucleotide exchange factor 3 (EPAC1) (AID 1645888);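 also: fluorescence loss as bound BODIPY-GDP is released from Rap1B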
Summary of the method: (§1)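 Rap1B–BODIPY-GDP (250 nM) with 50 uM GDP; compounds pin-transferred to 9.74 nM–152 uM final (activator) or from 7.32 nM upwards (inhibitor). Fluorescence Ex/Em 480/540 nm read at 5 and 30 min, then after adding cAMP or buffer, at room temperature.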

[6] = biological target: Rap guanine nucleotide exchange factor 3 (Homo sapiens) (UniProt O95398); assay: Counterscreen qHTS for agonist of cAMP-regulated guanine nucleotide exchange factor 3 (EPAC1) (AID 1645889); also: nearly all actives have a fitted effect of over 40% in size; also: potency is read from the fitted curve at half-maximal effect
Summary of the method: as §1

Sequence of Rap guanine nucleotide exchange factor 3 (Homo sapiens) (O95398 whole entry, looked up): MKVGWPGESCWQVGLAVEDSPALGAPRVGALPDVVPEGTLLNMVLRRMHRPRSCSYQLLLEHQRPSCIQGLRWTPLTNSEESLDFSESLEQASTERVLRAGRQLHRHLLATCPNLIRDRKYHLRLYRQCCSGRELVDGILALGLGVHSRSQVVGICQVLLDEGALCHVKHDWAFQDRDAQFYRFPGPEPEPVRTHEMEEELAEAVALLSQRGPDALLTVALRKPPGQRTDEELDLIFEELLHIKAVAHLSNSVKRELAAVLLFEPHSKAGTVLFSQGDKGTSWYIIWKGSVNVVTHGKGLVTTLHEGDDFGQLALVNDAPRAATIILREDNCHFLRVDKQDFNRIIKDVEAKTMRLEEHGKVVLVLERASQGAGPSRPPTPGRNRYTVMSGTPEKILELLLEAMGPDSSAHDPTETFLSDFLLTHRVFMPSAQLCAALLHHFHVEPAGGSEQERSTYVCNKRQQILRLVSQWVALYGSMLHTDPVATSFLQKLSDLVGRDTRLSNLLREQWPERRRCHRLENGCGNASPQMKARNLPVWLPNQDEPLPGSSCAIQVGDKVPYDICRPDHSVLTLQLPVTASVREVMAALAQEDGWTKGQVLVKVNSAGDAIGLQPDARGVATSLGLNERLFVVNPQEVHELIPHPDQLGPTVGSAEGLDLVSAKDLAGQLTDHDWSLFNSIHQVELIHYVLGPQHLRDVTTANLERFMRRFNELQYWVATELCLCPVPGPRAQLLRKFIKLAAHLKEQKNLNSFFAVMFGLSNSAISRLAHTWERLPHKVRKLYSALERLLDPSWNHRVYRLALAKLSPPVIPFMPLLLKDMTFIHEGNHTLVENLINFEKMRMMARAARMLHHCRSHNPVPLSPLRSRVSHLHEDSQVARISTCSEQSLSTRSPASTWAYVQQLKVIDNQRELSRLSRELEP
Sequence of Rap guanine nucleotide exchange factor 4 (Homo sapiens) (Q8WZA2 whole entry, looked up): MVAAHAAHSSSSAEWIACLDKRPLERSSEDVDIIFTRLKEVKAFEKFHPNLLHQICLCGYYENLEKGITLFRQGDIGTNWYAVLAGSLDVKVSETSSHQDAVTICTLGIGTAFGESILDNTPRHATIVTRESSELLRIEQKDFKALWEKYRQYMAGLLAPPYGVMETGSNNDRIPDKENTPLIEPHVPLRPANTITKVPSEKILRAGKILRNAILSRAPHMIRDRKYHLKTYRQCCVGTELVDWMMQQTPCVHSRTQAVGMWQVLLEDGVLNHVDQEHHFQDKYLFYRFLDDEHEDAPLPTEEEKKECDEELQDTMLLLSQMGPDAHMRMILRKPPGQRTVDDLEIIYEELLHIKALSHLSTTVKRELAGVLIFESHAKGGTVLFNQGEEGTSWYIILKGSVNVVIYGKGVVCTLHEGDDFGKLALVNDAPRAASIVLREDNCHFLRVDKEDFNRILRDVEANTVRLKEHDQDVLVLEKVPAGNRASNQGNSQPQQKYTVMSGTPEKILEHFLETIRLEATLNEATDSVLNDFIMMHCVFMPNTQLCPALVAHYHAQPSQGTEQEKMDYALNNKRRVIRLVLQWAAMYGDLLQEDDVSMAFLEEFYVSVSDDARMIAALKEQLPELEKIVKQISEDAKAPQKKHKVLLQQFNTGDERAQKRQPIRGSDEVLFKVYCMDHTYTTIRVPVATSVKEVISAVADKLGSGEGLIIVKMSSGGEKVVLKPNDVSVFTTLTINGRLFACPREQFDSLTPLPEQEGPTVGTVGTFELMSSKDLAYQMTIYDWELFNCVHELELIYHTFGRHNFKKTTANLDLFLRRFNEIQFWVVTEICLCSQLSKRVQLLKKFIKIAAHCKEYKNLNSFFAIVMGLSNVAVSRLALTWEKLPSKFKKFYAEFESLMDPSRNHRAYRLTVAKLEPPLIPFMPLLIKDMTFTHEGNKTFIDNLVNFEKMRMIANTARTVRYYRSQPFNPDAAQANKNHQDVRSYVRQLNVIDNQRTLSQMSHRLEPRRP

SMILES | Potency [1] | Potency [2] | activation [3] | Potency [4] | activity change, negative = inhibition [5] | activation [6] | Potency [3] | outcome [4] | Potency [5] | Potency [6]
O=C1c2cccc3cccc(c23)N1Cc1ccc(F)cc1 | inactive | inactive | 1.12% [at 17.1 µM, percent relative to cAMP agonist control] | inactive | -16.7% [at 30.8 µM] | 4.85% [at 30.8 µM] |  |  |  | 
CCOC(=O)c1cnc2ccccc2c1Nc1cccc(OC)c1 | inactive | inactive |  |  |  |  | inactive | inactive [at 12.7 µM] | inactive | inactive
Cc1ccc(S(=O)(=O)N2[C@@H](c3ccc(Br)cc3)C(C(=O)O)=CC[C@H]2c2ccc(Cl)cc2)cc1 | 75.7 µM (active) | inactive |  | inactive |  |  | inactive |  | inactive | inactive
CC1Cc2nc(SCC(=O)NCc3ccccc3)n(Cc3ccccc3)c(=O)c2S1 (stereo not drawn) | inactive | inactive | 2.68% [at 17.1 µM, percent relative to cAMP agonist control] | inactive | 0.448% [at 30.8 µM] | 14% [at 30.8 µM] |  |  |  | 
O=C(CC[C@H]1O[C@@H](n2ccc(=O)[nH]c2=O)[C@H](O)[C@@H]1O)NCc1cccc2ccccc12 | inactive | inactive |  | inactive |  |  | inactive |  | inactive | inactive
O=C(CNC(=O)c1sc2ccccc2c1Cl)Nc1ccccc1F | inactive | inactive | 11.8% [at 17.1 µM, percent relative to cAMP agonist control] | inactive | -19.6% [at 30.8 µM] | 2.6% [at 30.8 µM] |  |  |  | 
N#C/C(=C\c1cn(Cc2ccc(C#N)cc2)c2ccccc12)C(=O)NCc1cccs1 | inactive | inactive | 8.48% [at 17.1 µM, percent relative to cAMP agonist control] | inactive | 7.4% [at 30.8 µM] | 15.9% [at 30.8 µM] |  |  |  | 
CCOC(=O)c1c(NC(=O)c2ccc(S(=O)(=O)N3CCC(C)CC3)cc2)sc2c1CCN(C(C)C)C2 | inactive | 89.1 µM (active) |  |  |  |  | 31.6 µM (active) | inactive [at 12.7 µM] | inactive | 44.7 µM (active)
Cc1[nH]n(-c2ccccc2)c(=O)c1C(c1cc(Cl)ccc1O)c1c(C)[nH]n(-c2ccccc2)c1=O | 75.7 µM (active) | inactive |  | inactive |  |  | inactive |  | inactive | 2.51 µM (active)
Cc1cccc(NC(=O)CN2C(=O)S/C(=C\c3ccc(O)c([N+](=O)[O-])c3)C2=O)c1 | 23.9 µM (active) | inactive |  | inactive |  |  | inactive |  | inactive | inactive
O=C(CN1C(=O)N/C(=C\c2ccccc2OCc2ccc(C(=O)O)cc2)C1=O)Nc1ccccc1F | 28.2 µM (active) | inactive | 5.81% [at 17.1 µM, percent relative to cAMP agonist control] | inactive | -13.4% [at 30.8 µM] | 19.6% [at 30.8 µM] |  |  |  | 
CCc1ccccc1N(CC(=O)NCCc1ccccc1)C(=O)CCC(=O)Nc1ccccn1 | inactive | inactive |  | inactive |  |  | inactive |  | inactive | inactive
O=C(Nc1sc(-c2ccccc2)cc1C(=O)O)c1ccccc1 | 75.7 µM (active) | inactive |  | inactive |  |  | inactive |  | inactive | inactive
COc1ncc(-c2c(-c3ccccc3OC)sc3ccccc23)cn1 | inactive | inactive | -3.13% [at 17.1 µM, percent relative to cAMP agonist control] | inactive | -4.66% [at 30.8 µM] | 15.7% [at 30.8 µM] |  |  |  | 
CC1CCN(C(=O)CSc2nnc(CN3CCOCC3)n2-c2ccccc2)CC1 | inactive | inactive |  | inactive |  |  | inactive |  | inactive | inactive
O=C(c1ccc(Br)cc1)N(Cc1cccs1)c1ccc(F)cc1 | inactive | inactive |  | inactive |  |  | inactive |  | inactive | inactive
Cc1ccc(/C=C/C(=O)Nc2ccc(S(=O)(=O)Nc3cc(C)nc(C)n3)cc2)cc1 | inactive | inactive |  | inactive |  |  | inactive |  | inactive | inactive
Cc1noc(C)c1CSc1ncnc2sc(C)c(C)c12 | inactive | inactive |  | inactive |  |  | inactive |  | inactive | inactive
CCCN1C(=O)c2cc(C(=O)Nc3ccccc3CC)ccc2C1O (stereo not drawn) | inactive | inactive |  | inactive |  |  | inactive |  | inactive | inactive
CC(C)c1ccc(N(C(=O)c2csnn2)C(C(=O)NC(C)(C)C)c2cccnc2)cc1 (stereo not drawn) | inactive | inactive |  | inactive |  |  | inactive |  | inactive | inactive
CC(C)CS(=O)(=O)C1=NN2C(=N)/C(=C\c3ccc(OC(=O)c4ccco4)cc3)C(=O)N=C2S1 | 37.9 µM (active) | inactive |  | inactive |  |  | inactive |  | inactive | inactive
Cc1nc2cc(NC(=O)CCS(=O)(=O)c3ccccc3)ccc2s1 | inactive | inactive | -6.47% [at 17.1 µM, percent relative to cAMP agonist control] | inactive | -11.5% [at 30.8 µM] | 14.1% [at 30.8 µM] |  |  |  | 

SMILES | Potency [1] | Potency [2] | activation [3] | Potency [4] | activity change, negative = inhibition [5] | activation [6] | Potency [3] | outcome [4] | Potency [5] | Potency [6]
COc1cc(/C=C2\SC(=O)N(c3ccccc3Cl)C2=O)cc([N+](=O)[O-])c1O | 47.8 µM (active) | inactive |  | 42.6 µM (active) |  |  | inactive |  | inactive | inactive
CC(=O)Nc1nc(C)c(Oc2ccc(Cl)cc2Cl)c(=O)[nH]1 | inactive | inactive | 0% [at 17.1 µM, percent relative to cAMP agonist control] | inactive | -5.48% [at 30.8 µM] | 7.36% [at 30.8 µM] |  |  |  | 
CCCc1cc2c(cc1N(C)S(=O)(=O)c1ccccc1)OCO2 | inactive | inactive |  | inactive |  |  | inactive |  | inactive | inactive
CCc1ccc2oc(C(=O)Nc3ccccc3OC)cc(=O)c2c1 | inactive | inactive |  |  |  |  | inactive | inactive [at 12.7 µM] | inactive | inactive
Cc1cnc(C(=O)N(c2ccc(N3CCOCC3)cc2)C2C(=O)Nc3ccccc3N=C2c2ccc(F)cc2)cn1 (stereo not drawn) | inactive | inactive |  | inactive |  |  | inactive |  | inactive | inactive
O=C(O)CN1C(=O)/C(=C\c2cccc(OCc3ccc(Cl)cc3)c2)SC1=S | 75.7 µM (active) | inactive |  | inactive |  |  | inactive |  | inactive | inactive
O=CN1N=C(c2ccccc2)CC1c1ccc(Cl)cc1 (stereo not drawn) | inactive | inactive |  | inactive |  |  | inactive |  | inactive | inactive
CC[C@@]1(c2ccccc2OC)ON(c2ccccc2C(F)(F)F)C1=O | inactive | inactive |  | inactive |  |  | inactive |  | inactive | inactive
CCOC(=O)c1ccccc1NC(=S)N1CCC(N2CCCCC2)CC1 | inactive | inactive |  | inactive |  |  | inactive |  | inactive | inactive
COc1cc(OC)nc(Oc2cc(/C=N/O)ccc2OC)n1 | inactive | inactive | -0.415% [at 17.1 µM, percent relative to cAMP agonist control] | inactive | -10.5% [at 30.8 µM] | 1.61% [at 30.8 µM] |  |  |  | 
Cn1c(=O)c2nc3ccc(NC(=O)C(F)(F)F)cc3nc2n(C)c1=O | 84.9 µM (active) | inactive |  | inactive |  |  | inactive |  | inactive | inactive
O=C(c1ccccc1[N+](=O)[O-])N1CCN(c2ccc(N3CCOCC3)nn2)CC1 | inactive | inactive |  | inactive |  |  | inactive |  | inactive | inactive
O=C1S/C(=C\c2ccc(O)c([N+](=O)[O-])c2)C(=O)N1c1ccccc1Cl | 75.7 µM (active) | inactive |  | 47.8 µM (active) |  |  | inactive |  | inactive | inactive
CCOC(=O)c1ccc(N2C(=O)c3[nH]nc(-c4ccc(OCC)cc4)c3C2c2cccs2)cc1 (stereo not drawn) | inactive | inactive |  | inactive |  |  | inactive |  | inactive | inactive
COc1ccccc1C(=O)NC(CCSC)C(=O)NCc1ccccn1 (stereo not drawn) | inactive | inactive | -0.555% [at 17.1 µM, percent relative to cAMP agonist control] | inactive | -16.2% [at 30.8 µM] | -9.2% [at 30.8 µM] |  |  |  | 
O=C1c2ccccc2S(=O)(=O)c2cc(N3CCC4(CC3)OCCO4)ccc21 | inactive | inactive |  | 84.9 µM (active) |  |  | inactive |  | inactive | 14.1 µM (active)
COC(=O)C(C)N(C(=O)c1ccc(Cl)cc1)c1c(C)cccc1C (stereo not drawn) | inactive | inactive |  | inactive |  |  | inactive |  | inactive | inactive
COc1cc(/C=C2/C(=O)NN(c3ccc(C)c(Cl)c3)C2=O)cc([N+](=O)[O-])c1O | 8.49 µM (active) | inactive |  | inactive |  |  | inactive |  | inactive | inactive
Cc1ccc(Cl)cc1NC(=O)C(C)n1nc(-c2ccccc2)ccc1=O (stereo not drawn) | inactive | inactive |  | inactive |  |  | inactive |  | inactive | inactive
CCOC(=O)C1=C(C)N=C2SC=C(C)N2C1c1ccc(OC)cc1 (stereo not drawn) | inactive | inactive |  | inactive |  |  | inactive |  | inactive | inactive
COc1cc(Cl)c(C)cc1NC(=O)c1ccc(CN2C(=O)CCn3nc(C)cc32)cc1 | inactive | inactive |  | inactive |  |  | inactive |  | inactive | inactive
